These results are taken from PubChem BioAssay (NCI).

What all share (test): NCI-60 one-dose screen, 48 h (100 = growth as untreated, 0 = no growth, -100 = all killed)
The test system of one test is EKVX NSCLC. As to conditions: 10 µM unless noted.
The next test concerns SN12C renal. As to conditions: 10 µM unless noted.
For another test, the system named is UO-31 renal. The note with it: 10 µM unless noted.
For a further test, the system named is TK-10 renal. The note with it: 10 µM unless noted.
In a further test the test system is ACHN renal. As to conditions: 10 µM unless noted.
Another test concerns CAKI-1 renal. As to conditions: 10 µM unless noted.
In a further test the test system is A498 renal. The note with it: 10 µM unless noted.
Another test concerns CCRF-CEM leukemia. As to conditions: 10 µM unless noted.
For another test, the system named is MOLT-4 leukemia. The note with it: 10 µM unless noted.
The next test relates to SR leukemia. The note with it: 10 µM unless noted.
A further test has as its system RPMI-8226 leukemia. As to conditions: 10 µM.
A further test concerns OVCAR-8 ovarian. The note with it: 10 µM unless noted.
The subject of a further test is OVCAR-5 ovarian. As to conditions: 10 µM unless noted.
A further test concerns OVCAR-4 ovarian. As to conditions: 10 µM unless noted.
In a further test the test system is SK-OV-3 ovarian. The note with it: 10 µM.
The subject of another test is IGROV1 ovarian. The note with it: 10 µM unless noted.
In a further test the test system is OVCAR-3 ovarian. As to conditions: 10 µM unless noted.
The test system of another test is HS 578T breast. The note with it: 10 µM unless noted.
The subject of another test is NCI/ADR-RES ovarian. The note with it: 10 µM unless noted.
The next test relates to SK-MEL-2 melanoma. The note with it: 10 µM unless noted.

Compounds without any hit were thinned out: in the full panel of roughly 83,000, 20% have a hit.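 How to read the values: 0–100, growth inhibition (40 = 60% inhibited); 0, no net growth; -100 to 0, cell death (-40 = 40% of starting cells died; -100 = all dead).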 A number with no mark means an inactive call. Active and inactive are the calls of the source. How the source made its calls: active means growth percent below 10; inactive means the rest.

In the case of `C=C1CC[C@@H]2[C@@](C)(CCC[C@]2(C)C(=O)O)[C@@H]1CC[C@H](CO)CCO`, the growth in the test with EKVX NSCLC was 108%; in the test with SN12C renal, 103%; in the test on UO-31 renal, 79.5%; in the test on TK-10 renal, 99.4%; in the test with ACHN renal, 106%; with CAKI-1 renal it was 101%. For the same compound, the growth with A498 renal was 107%; with CCRF-CEM leukemia, 102%; in the test with MOLT-4 leukemia it was 88.2%; in the test with SR leukemia, 85.2%; with RPMI-8226 leukemia, 113%; in the test with OVCAR-8 ovarian it was 104%. The growth is 108% in the test on OVCAR-5 ovarian; 99% with OVCAR-4 ovarian; 102% with SK-OV-3 ovarian; 99% with IGROV1 ovarian; 76.4% in the test on OVCAR-3 ovarian; 107% in the test on HS 578T breast. In addition, the growth in the test with NCI/ADR-RES ovarian is 104%.
As to `COc1cccc(C2CC(=O)Nc3cc4c(cc32)OCO4)c1OC` (stereo unspecified), the growth is 110% with EKVX NSCLC; 103% in the test on SN12C renal; 72.4% in the test with UO-31 renal; 87% in the test with TK-10 renal; 91.8% in the test with ACHN renal; 78.4% in the test with CAKI-1 renal. Moreover, the growth was 77.6% in the test with A498 renal; 82.1% in the test with CCRF-CEM leukemia; 87.1% in the test on MOLT-4 leukemia; 86.2% in the test on SR leukemia; 79.2% in the test with RPMI-8226 leukemia; 98.6% in the test with OVCAR-8 ovarian. The growth is 98.8% in the test with OVCAR-5 ovarian; 95% with OVCAR-4 ovarian; 102% in the test with SK-OV-3 ovarian; 93.4% with IGROV1 ovarian; 99.7% in the test on OVCAR-3 ovarian; 93.1% in the test on HS 578T breast. For the same compound, the growth in the test on NCI/ADR-RES ovarian is 92.2%.
Turning to `O=C1NC(=O)C2(CCCC2C(=O)O)N1` (stereo unspecified), the growth in the test on EKVX NSCLC is 94.2%; with SN12C renal it was 99.6%; in the test on UO-31 renal, 96.5%; in the test on TK-10 renal, 106%; in the test with ACHN renal, 99.5%; in the test with CAKI-1 renal it was 102%. For the same compound, the growth is 115% in the test on A498 renal; 91.8% in the test with CCRF-CEM leukemia; 101% with MOLT-4 leukemia; 90.4% with SR leukemia; 103% in the test on RPMI-8226 leukemia; 100% in the test on OVCAR-8 ovarian. The growth in the test on OVCAR-5 ovarian is 110%; with OVCAR-4 ovarian it was 99.4%; with SK-OV-3 ovarian, 119%; in the test with IGROV1 ovarian, 131%; in the test on OVCAR-3 ovarian, 120%; in the test with HS 578T breast, 115%. Further, the growth in the test on NCI/ADR-RES ovarian is 100%.
Take `Cc1ccccc1-n1nnc(C(=O)Nc2ccc(-c3ccccc3)cn2)c1C`: the growth was 42% [50 µM] in the test with SK-MEL-2 melanoma; 64.4% [50 µM] with SN12C renal; 38.8% [50 µM] with UO-31 renal; 31.1% [50 µM] in the test on CAKI-1 renal; 61.2% [50 µM] with A498 renal; 8.31% [50 µM] (active) in the test on MOLT-4 leukemia. The growth in the test on SR leukemia was 16% [50 µM]; with OVCAR-8 ovarian it was 41.2% [50 µM]; in the test with OVCAR-5 ovarian it was 87.1% [50 µM]; in the test on OVCAR-4 ovarian it was 11.5% [50 µM]; with IGROV1 ovarian, 71% [50 µM]; with OVCAR-3 ovarian, 68.8% [50 µM]. Moreover, the growth was 90% [50 µM] in the test on HS 578T breast and 33.3% [50 µM] in the test with NCI/ADR-RES ovarian.
With `FCOC(C(F)(F)F)C(F)(F)F`, the growth in the test on EKVX NSCLC is 107%; in the test on SN12C renal, 113%; in the test on UO-31 renal, 87%; with TK-10 renal it was 91.1%; in the test with ACHN renal, 104%; with CAKI-1 renal, 98.5%. Moreover, the growth in the test on A498 renal was 95.3%; in the test with CCRF-CEM leukemia, 101%; with MOLT-4 leukemia, 97.3%; with SR leukemia it was 86.2%; in the test with OVCAR-8 ovarian, 107%; in the test on OVCAR-5 ovarian, 103%. For the same compound, the growth with OVCAR-4 ovarian was 121%; with SK-OV-3 ovarian, 98%; in the test on IGROV1 ovarian, 111%; in the test on OVCAR-3 ovarian, 107%; with HS 578T breast it was 107%; with NCI/ADR-RES ovarian, 106%.
As to `Cc1ccc(S(=O)(=O)N2CCc3ccc(O)c4c3C2Cc2cc(Cl)ccc2-4)cc1` (stereo unspecified), the growth in the test with EKVX NSCLC is 99.6%; in the test with SN12C renal, 91.9%; with UO-31 renal, 48.8%; in the test on TK-10 renal, 69.1%; in the test on ACHN renal, 57.1%; with CAKI-1 renal, 56.1%. The growth is 47.5% in the test with A498 renal; 94% with CCRF-CEM leukemia; 74.4% with MOLT-4 leukemia; 18.9% in the test with SR leukemia; 93.8% in the test with RPMI-8226 leukemia; 75.4% in the test with OVCAR-8 ovarian. The growth was 70.3% with OVCAR-4 ovarian; 70% in the test with SK-OV-3 ovarian; 57.6% in the test with IGROV1 ovarian; -3.87% (active) in the test on OVCAR-3 ovarian; 62.8% in the test with HS 578T breast; 42.6% in the test with NCI/ADR-RES ovarian.
Regarding `CC(=O)OC[C@H](O)[C@@]1(O)CC[C@H]2[C@@H]3CCC4=CC(=O)CC[C@]4(C)[C@H]3[C@@H](O)C[C@@]21C`, the growth in the test on EKVX NSCLC was 87.3%; in the test with SN12C renal, 85.9%; in the test on UO-31 renal, 78%; in the test with TK-10 renal, 112%; in the test on ACHN renal, 111%; in the test on CAKI-1 renal, 85.5%. Further, the growth was 112% with A498 renal; 89.4% with CCRF-CEM leukemia; 89% with MOLT-4 leukemia; 99.9% in the test with SR leukemia; 89.8% with RPMI-8226 leukemia; 98.5% in the test on OVCAR-8 ovarian. The growth with OVCAR-5 ovarian is 96.6%; with OVCAR-4 ovarian it was 105%; in the test on SK-OV-3 ovarian it was 90.8%; in the test on IGROV1 ovarian, 111%; in the test on OVCAR-3 ovarian it was 108%; with HS 578T breast, 114%. The growth with NCI/ADR-RES ovarian was 102%.
With `CCCCCCCCCCCC(=O)[O][Sn]([CH2]CCC)([CH2]CCC)[CH2]CCC`, the growth in the test with SK-MEL-2 melanoma was -90.5% (active); with SN12C renal it was -93.5% (active); with UO-31 renal, -97.9% (active); in the test with ACHN renal it was -95.2% (active); in the test with CAKI-1 renal, -97.8% (active); in the test on A498 renal it was -86% (active). The growth in the test with SR leukemia is -42.7% (active); with RPMI-8226 leukemia, -34% (active); in the test with OVCAR-8 ovarian it was -81.4% (active); in the test on OVCAR-5 ovarian, -96.9% (active); with OVCAR-4 ovarian, -98.5% (active); in the test with SK-OV-3 ovarian it was -100% (active). Further, the growth is -77.1% (active) in the test with IGROV1 ovarian, -97.5% (active) in the test with OVCAR-3 ovarian, -20.2% (active) in the test with HS 578T breast and -80.5% (active) with NCI/ADR-RES ovarian.
Turning to `CCC(C)[C@H]1O[C@]2(CC[C@@H]1C)C[C@@H]1C[C@@H](C/C=C(\C)[C@@H](OC3C[C@H](OC)C(O[C@H]4C[C@H](OC)[C@@H](O)[C@H](C)O4)[C@H](C)O3)[C@@H](C)/C=C/C=C3\CO[C@@H]4[C@H](O)C(C)=C[C@@H](C(=O)O1)[C@]34O)O2` (stereo partly specified), the growth was 4.67% (active) with EKVX NSCLC; 14.6% in the test on SN12C renal; 9.45% (active) with UO-31 renal; 30.2% in the test on TK-10 renal; -66.3% (active) in the test on ACHN renal; -15.1% (active) in the test on CAKI-1 renal. Also, the growth is -23.7% (active) with A498 renal; 25.9% in the test with CCRF-CEM leukemia; 42.4% in the test on OVCAR-8 ovarian; 50.8% with SK-OV-3 ovarian; 27.3% with IGROV1 ovarian; -26.5% (active) in the test on OVCAR-3 ovarian. Besides, the growth in the test with HS 578T breast is 26%; in the test on NCI/ADR-RES ovarian, 7.07% (active).
